# Gal4-VP16 FLuc: VP16 counterscreen qHTS for inhibitors of ROR gamma transcriptional activity; Drosophila S2 Gal4-VP16 UAS-luciferase, luminescence, 20 h; Potency, µM (top dose mostly 53.6 µM), for inactives: at the highest dose activity, negative = inhibition, usual class: inhibitors; 310,000 tested, 3.5% active; AID 2546, 2010;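 note: Gal4-VP16 expression switched on by copper sulfate through the metallothionein promoter; nearly all actives have a fitted effect of over 50% in size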
# RORg inh: qHTS for inhibitors of ROR gamma transcriptional activity; Potency, µM (top dose mostly 53.6 µM), without a hit: top-dose activity change, negative = inhibition, hits mostly inhibitors; 310,000 tested, 5.4% active; Nuclear receptor ROR-gamma (Mus musculus), P51450; Drosophila S2 Gal4-RORgamma UAS-luciferase reporter, 20 h; AID 2551, 2010; note: nearly all actives have a fitted effect of over 60% in size
# Target sequence (P51450 whole entry, looked up, the tested form may be a part): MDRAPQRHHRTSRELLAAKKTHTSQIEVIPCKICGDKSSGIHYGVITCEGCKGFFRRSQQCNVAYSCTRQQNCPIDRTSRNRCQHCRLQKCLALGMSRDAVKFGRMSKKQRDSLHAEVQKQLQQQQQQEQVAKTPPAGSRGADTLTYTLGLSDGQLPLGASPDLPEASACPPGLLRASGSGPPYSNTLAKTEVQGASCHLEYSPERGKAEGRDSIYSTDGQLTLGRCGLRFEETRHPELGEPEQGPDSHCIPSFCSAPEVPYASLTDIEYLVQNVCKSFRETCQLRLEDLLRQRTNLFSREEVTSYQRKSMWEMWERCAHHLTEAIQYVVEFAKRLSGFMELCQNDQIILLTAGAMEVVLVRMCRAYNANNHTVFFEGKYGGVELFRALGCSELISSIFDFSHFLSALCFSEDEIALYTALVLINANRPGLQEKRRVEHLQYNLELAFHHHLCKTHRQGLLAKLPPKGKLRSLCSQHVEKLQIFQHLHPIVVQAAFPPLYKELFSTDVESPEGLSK
#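 Drosophila Schneider cells stably carrying a metallothionein-driven Gal4 DBD–ROR gamma fusion and a UAS-Photinus luciferase reporter were exposed to compound for 1 hr, then induced with copper sulfate (700 uM final) for 20 hr at ambient temperature before luminescence reading.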
# DT40 TDP1 CPT: qHTS for Inhibitors of human tyrosyl-DNA phosphodiesterase 1 (TDP1): qHTS in cells in presence of CPT; Potency, µM (highest dose often 46.2 µM), for the others: top-dose activity change, negative = growth inhibition, most hits filed as inhibitors; 420,000 tested, 12% active; chicken DT40 Tdp1-/-;hTDP1 cells + 20 nM CPT, ATP luminescence, 48 h; note: nearly all actives have a fitted effect of over 55% in size
#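 Chicken DT40 Tdp1-/- cells stably complemented with human TDP1 were seeded at 400 cells/well in medium containing 20 nM camptothecin, exposed to pin-transferred compounds, and grown at 37 °C for at least 48 hr. Viability was read as ATP luminescence.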
# TDP1 block: qHTS Assay for Inhibitors of Tyrosyl-DNA Phosphodiesterase (TDP1); Tyrosyl-DNA phosphodiesterase 1 (Homo sapiens), Q9NUW8; recombinant TDP1, AlphaScreen DNA substrate cleavage; Potency, µM (titrated, usually from 130 µM), for the others: top-dose activity change, negative = inhibition, most hits filed as inhibitors; 350,000 tested, 0.28% active; note: nearly all actives have a fitted effect of over 40% in size
#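 Signal: AlphaScreen proximity between streptavidin donor and anti-FITC acceptor beads on intact substrate. Reaction: Tdp1 1 nM, substrate 15 nM final, 5 min RT after 15 min compound preincubation.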
# DT40 TDP1 no CPT: qHTS for Inhibitors of human tyrosyl-DNA phosphodiesterase 1 (TDP1): qHTS in cells in absence of CPT; DT40 Tdp1-/- hTDP1 cells, no CPT, ATP luminescence, 48 h; Potency, µM (series often up to 46.2 µM), for inactives: top-dose activity change, negative = growth inhibition, hits mostly inhibitors; 420,000 tested, 15% active; AID 686978, 2013; note: nearly all actives have a fitted effect of over 55% in size
#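 Growth kinetics read by CellTiter-Glo luminescence after ≥48 hr at 37 °C. Cells: DT40 Tdp1-/- stably carrying human TDP1, 400 per well, compound exposure in the absence of CPT (DMSO vehicle).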
# Active calls of the source: *; ? = inconclusive; · = not tested or not shown; [ ] = remark or other dose. In the library only some 19% were active in any assay of this set; here they are far more common. Calls come from the whole dose curve; as a rule, active = well fitted curve in the direction sought with a large enough effect; inconclusive = small, poorly fitted or top-dose-only effect, or another doubt; inactive = no such curve, though single readings can be large; an effect the other way counts as inactive or inconclusive. % is set by controls: 0 for no effect and ±100 for the full control effect; potency is the fitted concentration of half-maximal effect.
SMILES,Gal4-VP16 FLuc,RORg inh,DT40 TDP1 CPT,TDP1 block,DT40 TDP1 no CPT
CCN(C(=O)C1CCCN(c2nc(-c3ccc(OC)cc3)no2)C1)c1ccccc1F (stereo not given),-10%,?,?,·,?
CCC(=O)Nc1cc(C(=O)NCc2ccc(C)cc2)ccc1S(=O)(=O)c1ccc(C)cc1,·,·,?,1%,?
CCOC(=O)c1cc(C)nn1-c1nc(Cl)cc(OC)n1,-4%,2%,-30%,3%,-24%
Cn1c(=O)n(C)c2cc(N3CCOCC3)c(NS(=O)(=O)c3ccc(C(C)(C)C)cc3)cc21,·,·,7.3µM*,0%[12.3 µM],4.1µM*
O=C(NCc1ccco1)C1CCN(c2nc3ccccc3n2Cc2ccccc2F)CC1,0%,-7%,16µM*,0%,?
CCOc1ccc(-c2cccc(NS(=O)(=O)c3ccc(Cl)s3)c2)nn1,·,·,?,4%,?
COc1ccc(/C=C/C(=O)N/C(=C\c2ccco2)C(=O)NCCc2nc3ccccc3[nH]2)cc1,2%,?,21µM*,6%,18µM*
O=C(c1ccccc1Cl)N(Cc1ccco1)Cc1ccco1,·,·,21µM*,12%,15µM*
O=C(/C=C/c1ccccc1)NC(NC(=S)Nc1cc(Cl)ccc1Cl)C(Cl)(Cl)Cl (stereo not given),2%,15%,5.2µM*,6%,5.2µM*
O=C(NCc1ccccn1)[C@@H]1CCCN1C(=O)[C@@H]1CCCN1C(=O)c1cccc2ccccc12,·,·,-12%,·,-22%
O=C(c1ccc2c(c1)N(Cc1ccc(F)cc1)C(=O)c1ccccc1S2(=O)=O)N1CCC(Cc2ccccc2)CC1,·,·,5.8µM*,9%,5.2µM*
COC(=O)Cc1ccc(NC(=O)c2ccc(C(C)(C)C)cc2)cc1,?,1.6µM*,?,4%,?
COc1ccc(NC(=O)c2ncn[nH]2)cc1,-6%,1%,0%,2%,-14%
CCC(c1nnnn1C1CCCC1)N(Cc1cccs1)Cc1cc2cc(C)ccc2[nH]c1=O (stereo not given),-20%,-13%,18µM*,7%,21µM*
CN(c1ccccc1)S(=O)(=O)c1cccc(NC(=O)Cn2cnc3ccccc3c2=O)c1,-3%,?,21µM*,7%,16µM*
COc1ccc(C2=C(Nc3ccc(F)cc3)c3ccccc3C2=O)cc1,-6%,0%,?,9%,?
Cc1ccccc1OCC(=O)N(Cc1nnc(-c2ccc(Cl)cc2)o1)C(C)C,·,·,?,-5%,15µM*
O=C(c1ccc2c3c(cccc13)CC2)C1CCCN(Cc2ccncc2)C1 (stereo not given),?,-23%,13µM*,1%,9.2µM*
COc1ccccc1-n1c(SCC(=O)N2CCCCC2)nc2cccnc21,-3%,20%,-4%,3%,-15%
COc1ccc(C(=O)/C=C/C(=O)N(Cc2ccc(F)cc2)C(C(=O)NC2CCCCC2)c2ccncc2)c(O)c1 (stereo not given),2%,-3%[10 µM],?,3%,?
CCn1c(COc2ccc(=O)n(-c3ccccc3)n2)nnc1SCc1ccccc1C,0%,10%,16µM*,6%,?
CC(=O)Nc1ccc(S(=O)(=O)NNC(=O)CCC(=O)NCc2ccccc2)cc1,·,·,-15%,1%,26%
COC(=O)c1cc(-c2ccc(OC)cc2)n[nH]1,5%[10 µM],-4%,13%,0%,-1%
Cc1ccc(S(=O)(=O)N2CCN(C(=O)COC(=O)CNC(=O)c3ccccc3)CC2)c(C)c1,·,·,-17%,-12%,-26%
COc1ccccc1/C=C/C(=O)NCCC1=CCCCC1,-6%[10 µM],6%,-28%,-3%,-25%
SMILES,Gal4-VP16 FLuc,RORg inh,DT40 TDP1 CPT,TDP1 block,DT40 TDP1 no CPT
COc1ccc(OC)c(NCc2cccn2-c2nnc(N3CCC(C)CC3)s2)c1,·,·,2.9µM*,7%,2.6µM*
Cc1nnc2c(NC3CCCC3)nc3ccccc3n12,-9%,-30%,-15%,3%,?
Cc1cc(Cl)ccc1NC(=O)CCN1C(=O)C2CCCCC2C1=O (stereo not given),·,·,-9%,1%,12%
NNC(=O)CN1CCN(c2ncc(C(F)(F)F)cc2Cl)CC1,-2%,2%,-18%,6%,-26%
CC1=C(C(=O)OC(C)C)C(c2cccs2)C(C(=O)OC(C)C)=C(C)N1,-27%,17%,?,3%,12µM*
CC(=NNC1=NCCN1)c1cn(C2=NCCN2)nc1C,·,·,-27%,·,-16%
CCCCn1nc(C(=O)N(C)C2CCCCC2)c2ccccc2c1=O,·,·,?,1%,?
CCCCNS(=O)(=O)c1ccc2nc(SCC(=O)Nc3ccccc3)[nH]c2c1,-11%,?,-1%,5%,16µM*
Cc1cc(OCC(=O)NC(C)C)ccc1Cl,-7%,1%,-4%,3%,?
CC(=O)NC(Cc1ccc(C)cc1)C(=O)NC1CCN(C(=O)c2ccc([N+](=O)[O-])cc2)CC1 (stereo not given),-11%,13%,-6%,5%,9%
CCN(Cc1ccccc1)C(=O)C1CCN(S(=O)(=O)c2ccc3c(c2)CCCN3C(C)=O)CC1,·,·,?,-2%,?
Cc1cccc(N(CC(O)Cn2c3ccccc3c3ccccc32)S(=O)(=O)c2ccc(F)cc2)c1 (stereo not given),·,·,21µM*,1%,8.2µM*
Cc1cc(C(=O)NC2CC(C)(C)Cc3c2cnn3-c2cccc(F)c2)nn1C (stereo not given),1%,14%,?,1%,?
CCCCOc1ccc(CSC2=NCCN2)cc1[N+](=O)[O-],-6%,-5%,18µM*,3%,21µM*
COc1cc2c(cc1NC(=O)CCC(=O)O)oc1ccccc12,2%,7%,9%,·,-19%
COC(=O)c1c(C)[nH]c(C(=O)CC#N)c1C,?,?,-25%,0%,-23%
N#Cc1c(NC(=O)c2cc(-n3cnnc3)ccc2Cl)sc2c1CCCC2,11%,?,21µM*,6%,13µM*
Cc1cccc(NC(=O)CSc2nnc(-c3cnccn3)n2Cc2ccco2)c1,-3%,15%,-19%,1%,-29%
NC1=NC2=C(CCCC2)C2(CCCCC2)S1,-5%,-36%,?,4%,?
CC(=O)N[C@@H](c1ccccc1)[C@]1(C)C[C@H]1[C@@H](C)C(=O)Nc1ccc2ccccc2c1,-3%,0.35µM*,·,12%,·
COc1ccc(CNCC(C)NCc2ccc(OC)c(OC)c2)cc1OC (stereo not given),-5%,19%,?,·,-1%

# Compound activity: PubChem, National Center for Advancing Translational Sciences (NCATS)
